Data from PubChem BioAssay (NCATS).
Inconclusive results are not listed. Activity calls are given as the source filed them. Unless noted, calls follow the shape of the dose curve; as a rule, active = well fitted curve in the direction sought with a large enough effect; inconclusive = small, poorly fitted or top-dose-only effect, or another doubt; inactive = no such curve, though single readings can be large; an effect the other way counts as inactive or inconclusive.

How the values were obtained:
[1] = biological target: Ubiquitin carboxyl-terminal hydrolase 1 (Homo sapiens) (UniProt O94782); assay: Inhibitors of USP1/UAF1: Pilot qHTS (AID 504865);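 also: rhodamine fluorescence freed from ubiquitin-rhodamine substrate followed over time; top concentration of the series differs between compounds; % is scaled to controls: 0 for no effect and ±100 for the full control effect; nearly all actives have a fitted effect of over 35% in size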
Ubiquitin carboxyl-terminal hydrolase 1 (Homo sapiens), sequence (O94782 whole entry, looked up): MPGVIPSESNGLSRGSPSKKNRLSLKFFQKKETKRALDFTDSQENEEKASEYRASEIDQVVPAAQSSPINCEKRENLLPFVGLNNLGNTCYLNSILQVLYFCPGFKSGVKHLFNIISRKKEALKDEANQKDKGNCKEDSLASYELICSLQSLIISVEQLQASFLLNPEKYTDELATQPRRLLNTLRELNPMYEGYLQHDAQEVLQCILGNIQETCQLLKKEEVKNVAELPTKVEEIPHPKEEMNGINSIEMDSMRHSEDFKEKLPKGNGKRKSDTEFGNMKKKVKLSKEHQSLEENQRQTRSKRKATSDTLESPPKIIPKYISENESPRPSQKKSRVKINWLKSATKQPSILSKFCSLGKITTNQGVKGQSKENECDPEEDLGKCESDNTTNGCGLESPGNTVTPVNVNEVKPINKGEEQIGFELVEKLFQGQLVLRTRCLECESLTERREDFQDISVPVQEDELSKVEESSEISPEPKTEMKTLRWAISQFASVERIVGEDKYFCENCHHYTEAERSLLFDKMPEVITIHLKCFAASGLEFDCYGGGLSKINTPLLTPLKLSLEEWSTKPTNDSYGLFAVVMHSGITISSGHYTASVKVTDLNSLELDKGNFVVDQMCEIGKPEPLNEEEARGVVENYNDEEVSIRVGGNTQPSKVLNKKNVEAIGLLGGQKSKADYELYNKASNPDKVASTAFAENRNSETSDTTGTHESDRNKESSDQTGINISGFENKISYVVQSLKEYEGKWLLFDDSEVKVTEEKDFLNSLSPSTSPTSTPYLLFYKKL
Outline: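 USP1/UAF1 complex at 1 nM preincubated 15 min at room temperature with compound, then Ub-Rho substrate added at 150 nM final. Fluorescence (480/540 nm) read kinetically in 50 mM HEPES pH 7.8, 0.5 mM EDTA, 1 mM TCEP, 0.1 mg/ml BSA, 0.01% Tween-20.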

[2] = biological target: Luciferin 4-monooxygenase (Photinus pyralis) (UniProt P08659); assay: Biochemical firefly luciferase enzyme assay for NPC (AID 624030); also: nearly all actives have a fitted effect of over 70% in size; also: potency is read from the fitted curve at half-maximal effect
Luciferin 4-monooxygenase (Photinus pyralis), sequence (P08659 whole entry, looked up): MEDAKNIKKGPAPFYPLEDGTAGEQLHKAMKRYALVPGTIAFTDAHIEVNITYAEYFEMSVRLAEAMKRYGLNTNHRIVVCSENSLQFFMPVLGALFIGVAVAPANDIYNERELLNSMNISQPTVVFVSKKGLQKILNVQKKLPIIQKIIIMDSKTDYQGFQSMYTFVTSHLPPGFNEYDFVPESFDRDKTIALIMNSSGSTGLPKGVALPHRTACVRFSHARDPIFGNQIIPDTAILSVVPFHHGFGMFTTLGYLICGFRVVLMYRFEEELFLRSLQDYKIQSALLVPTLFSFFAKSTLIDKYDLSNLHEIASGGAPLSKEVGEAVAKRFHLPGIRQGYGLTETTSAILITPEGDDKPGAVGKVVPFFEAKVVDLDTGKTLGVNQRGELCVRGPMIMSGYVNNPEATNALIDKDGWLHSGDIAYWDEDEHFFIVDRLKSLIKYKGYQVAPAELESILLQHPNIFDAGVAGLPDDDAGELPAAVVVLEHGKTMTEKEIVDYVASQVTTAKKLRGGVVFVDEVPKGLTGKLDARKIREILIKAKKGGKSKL
Outline: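 Direct inhibition of firefly luciferase enzyme (10 nM final, 50 mM Tris Acetate) assessed by luminescence within 5 minutes. Percent activity scaled between DMSO and PTC124 positive control, with concentration-effect curves classified by fit quality and response.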

[3] = S16 Schwann cell PMP22 intronic element beta-lactamase assay (AID 624044; calls by dose curve; also: nearly all actives have a fitted effect of over 15% in size; also: potency is read from the fitted curve at half-maximal effect;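 as to ratio activity, negative = inhibition: 0% = DMSO and -100% = potassium clavulanate positive control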); conditions: S16 rat Schwann cells, PMP22 element beta-lactamase FRET, 24 h; ratio activity, negative = inhibition: at 38.3 µM (top of the series)
Outline: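 Rat S16 Schwann cells with beta-Lac driven by a PMP22 intronic element, compound-treated 24 h at 37 °C. LiveBLAzer FRET B/G read: 460 nm normalized to potassium clavulanate vs DMSO; 535 nm FRET as viability; concentration-effect curves classified.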

[4] = system: DFO2036; assay: qHTS profiling for inhibitors of Plasmodium falciparum proliferation (AID 504749); also: nearly all actives have a fitted effect of over 60% in size; also: potency is read from the fitted curve at half-maximal effect;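 as to activity, negative = inhibition: 0% = DMSO vehicle and full inhibition = artemisinin control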; conditions: P. falciparum in erythrocytes, SYBR Green DNA, 72 h; series mostly up to 28.7 µM
Outline: (§1)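 Three-day growth assay of blood-stage parasites in erythrocytes (0.3% parasitemia, 2.5% hematocrit) at 37 C, 5% CO2, quantified by SYBR Green DNA staining after overnight detergent lysis.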

[5] = system: W2; assay: as above; conditions: P. falciparum in erythrocytes, SYBR Green DNA, 72 h; series mostly up to 28.7 µM
Outline: as §1

[6] = biological target: Cytochrome P450 3A4 (Homo sapiens) (UniProt P08684); assay: qHTS Assay for Inhibitors and Substrates of Cytochrome P450 3A4 (AID 884); also: % is scaled to controls: 0 for no effect and ±100 for the full control effect; nearly all actives have a fitted effect of over 50% in size
Cytochrome P450 3A4 (Homo sapiens), sequence (P08684 whole entry, looked up): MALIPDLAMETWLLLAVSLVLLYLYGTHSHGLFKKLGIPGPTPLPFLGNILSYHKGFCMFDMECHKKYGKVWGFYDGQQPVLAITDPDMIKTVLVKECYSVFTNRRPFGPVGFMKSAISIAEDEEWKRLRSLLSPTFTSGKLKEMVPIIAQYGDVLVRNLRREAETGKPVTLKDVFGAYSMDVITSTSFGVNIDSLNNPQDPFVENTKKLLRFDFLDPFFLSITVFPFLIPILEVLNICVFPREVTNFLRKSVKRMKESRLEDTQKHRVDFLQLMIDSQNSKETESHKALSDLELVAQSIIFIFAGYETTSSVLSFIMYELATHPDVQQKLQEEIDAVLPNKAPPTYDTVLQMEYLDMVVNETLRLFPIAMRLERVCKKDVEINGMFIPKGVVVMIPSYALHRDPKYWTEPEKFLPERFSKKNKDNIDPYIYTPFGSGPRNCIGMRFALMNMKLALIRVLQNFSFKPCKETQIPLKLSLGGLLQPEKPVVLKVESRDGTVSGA
Outline: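 20 nM human CYP3A4 with 25 uM Luciferin-PPXE (at KM) in 200 mM KPO4, preincubated 10 min with compound; NADPH regeneration started a 60 min RT reaction. Luciferin detected by luminescence, normalized to 57 uM ketoconazole as full inhibition.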

[7] = Confirmation and Secondary Assay for Modulators of Hemoglobin Beta Chain Splicing at IVS2 654 locus (AID 910);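 also: HeLa cells stably carrying EGFP split by mutant beta-globin IVS2-654 intron; per-well total GFP intensity by laser scanning cytometry after 2-day treatment; % of control where 0% means no effect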
Outline: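 Readout: per-well total peak green fluorescence (488 nm ex, 500–520 nm em) from objects 5–250 µm, reflecting correct splicing of an EGFP-654 reporter. Compounds were applied for 2 days at 37 °C to overnight-plated HeLa EGFP-654 cells; controls were DMSO and 500 nM IVS2-654 PNA.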

[8] = Confirmation and Secondary Assay for Modulators of Hemoglobin Beta Chain Splicing at IVS2 705 locus (AID 930);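 also: HeLa cells stably expressing the EGFP-705 splicing reporter; % of control where 0% means no effect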
Outline: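 HeLa cells stably carrying EGFP interrupted by mutant beta-globin IVS2-705 intron (CMV-driven) were seeded at 500 cells/well, treated next day with compound for 2 days at 37C; corrected splicing restores EGFP, read as total peak GFP intensity per well.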

[9] = S16 Schwann cell viability assay (CellTiter-Glo assay) (AID 624031); also: nearly all actives have a fitted effect of over 70% in size; also: potency is read from the fitted curve at half-maximal effect
Outline: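 Native S16 rat Schwann cells in DMEM/10% FBS without phenol red were incubated overnight, then exposed to compounds for 24 h at 37 °C/5% CO2. Viability was read as ATP luminescence (CellTiter-Glo), normalized to no-cell wells and DMSO (0%).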

[10] = biological target: Mitogen-activated protein kinase 10 (Mus musculus) (UniProt Q61831); assay: JNK3 AlphaScreen Assay (AID 530; active = well fitted curve in either direction with a large enough effect, not every such curve was filed as active;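 also: kinase came from lysate of stimulated human HepG2 cells; signal reports phosphorylation of biotinylated GST-cJun 1-79 at Ser73 with 10 µM ATP; % is scaled to controls: 0 for no effect and ±100 for the full control effect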)
Outline: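 Room-temperature AlphaScreen kinase assay; pre-activated HepG2 lysate as JNK3 source, biotin-GST-cJun(1-79) substrate, 10 uM ATP, compound 15 min preincubation.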

Cc1onc(-c2c(F)cccc2Cl)c1C(=O)NC1C(=O)N2C1SC(C)(C)C2C(=O)O (stereo unspecified)
inactive: Potency [1] | Potency [2] | Potency [3] | Potency [4] | Potency [5]

NCCCCC(N)C(=O)O (stereo unspecified)
inactive: Potency [2] | Potency [3] | Potency [4] | Potency [5]

CC(CCC(=O)O)C1CCC2C3C(=O)C[C@@H]4CC(=O)CC[C@@]4(C)C3CC(=O)[C@]12C (stereo partly specified)
inactive: Potency [6] | Potency [7] | Potency [8] | Potency [1] | Potency [9] | Potency [3] | Potency [4]

C=C1NC(=O)c2cc(CN(C)c3ccc(C(=O)N[C@@H](CCC(=O)O)C(=O)O)s3)ccc2N1
inactive: Potency [1] | Potency [2] | Potency [9] | Potency [4]
active: Potency [3] 0.0079 µM | Potency [5] 13.5 µM

C/C(=C(/CCO)SS/C(CCO)=C(\C)N(C=O)Cc1cnc(C)nc1N)N(C=O)Cc1cnc(C)nc1N
inactive: Potency [1] | Potency [2] | Potency [9] | Potency [4] | Potency [5]

CCCCC(=O)O[C@]1(C(=O)CO)CCC2C3CCC4=CC(=O)CCC4(C)C3C(O)CC21C (stereo partly specified)
active: ratio activity, negative = inhibition [3] -11.9%
inactive: Potency [2] | Potency [9] | Potency [4]

NC(=O)c1ncn(C2OC(CO)C(O)C2O)c1N (stereo unspecified)
inactive: Potency [6] | Potency [7] | Potency [8] | Potency [1] | Potency [2] | Potency [9] | Potency [4] | Potency [5]

O=C(O)C(O)c1ccccc1 (stereo unspecified)
inactive: Potency [1] | Potency [2] | Potency [9] | Potency [3] | Potency [5]

CC1(C(=O)O)CCC2(C)CCC3(C)C(=CC(=O)C4C5(C)CCC(O)C(C)(C)C5CCC43C)C2C1 (stereo unspecified)
inactive: Potency [2] | Potency [9] | Potency [3] | Potency [4] | Potency [5]

CCCCCOC(=O)Nc1nc(=O)n(C2O[C@H](C)[C@@H](O)[C@@H]2O)cc1F (stereo partly specified)
inactive: Potency [9] | Potency [3] | Potency [4]

CO/N=C(/C(=O)N[C@@H]1C(=O)N2C(C(=O)O)=C(CSc3nnnn3C)CS[C@H]12)c1csc(N)n1
inactive: Potency [2] | Potency [9] | Potency [4] | Potency [5]

CC[C@H](C)[C@H]1O[C@]2(CC[C@@H]1C)C[C@@H]1C[C@@H](C/C=C(\C)[C@H](O[C@@H]3C[C@H](OC)[C@H](O[C@@H]4C[C@H](OC)[C@@H](O)[C@H](C)O4)[C@H](C)O3)[C@@H](C)/C=C/C=C3\CO[C@@H]4[C@H](O)C(C)=C[C@@H](C(=O)O1)[C@]34O)O2
active: Potency [9] 12.8 µM | Potency [4] 0.794 µM | Potency [5] 1.69 µM
inactive: Potency [2]

C[C@@H](O)[C@@H]1C(=O)N2C(C(=O)O)=C([C@H]3CCCO3)S[C@H]12
inactive: Potency [1] | Potency [2] | Potency [3] | Potency [4] | Potency [5]

CCN(CC)CC(=O)Nc1c(C)cc(C)cc1C
inactive: Potency [1] | Potency [2] | Potency [3]

OCC(CO)NC1C[C@](O)(CO)[C@@H](O)[C@H](O)[C@H]1O (stereo partly specified)
inactive: Potency [1] | Potency [2] | Potency [9] | Potency [3] | Potency [4] | Potency [5]

O=C(O)c1ccc(N[C@@H]2OC[C@@H](O)[C@@H](O)[C@@H]2O)cc1
inactive: Potency [1] | Potency [2] | Potency [4] | Potency [5]

OCC1OC(O)C(O)C(O)C1O (stereo unspecified)
inactive: Potency [1] | Potency [9] | Potency [3] | Potency [4]

O=C(O)Cc1sc(-c2ccc(Cl)cc2)nc1-c1ccccc1
active: Potency [2] 25.6 µM
inactive: Potency [1] | Potency [9] | Potency [4] | Potency [5]

CO/N=C(/C(=O)N[C@@H]1C(=O)N2C(C(=O)O)=C(CSc3cnns3)CS[C@H]12)c1csc(N)n1
inactive: Potency [3] | Potency [5]

CO/N=C(/C(=O)N[C@@H]1C(=O)N2C(C(=O)O)=C(CSC(=O)c3ccco3)CSC12)c1csc(N)n1 (stereo partly specified)
inactive: Potency [1] | Potency [2] | Potency [4] | Potency [5]

C=C1/C(=C\C=C2/CCC[C@]3(C)[C@@H]([C@H](C)/C=C/[C@@H](O)C4CC4)CC[C@@H]23)C[C@@H](O)C[C@@H]1O
inactive: Potency [2] | Potency [9] | Potency [3] | Potency [4]

C[C@]12CC[C@@H]3c4ccc(O)cc4C[C@@H](CCCCCCCCCS(=O)CCCC(F)(F)C(F)(F)F)C3[C@@H]1CC[C@@H]2O (stereo partly specified)
inactive: Potency [2] | Potency [9]
active: Potency [4] 11.2 µM | Potency [5] 6.75 µM

CC(=O)O[C@]1(C(C)=O)CCC2C3CCC4=CC(=O)CCC4(C)C3(F)C(O)CC21C (stereo partly specified)
inactive: Potency [1] | Potency [2] | Potency [9] | Potency [3] | Potency [4]

C#C[C@@]1(O)CC[C@@H]2[C@H]3CCC4=C/C(=N\O)CC[C@H]4[C@@H]3CC[C@]21CC
inactive: Potency [1] | Potency [2] | Potency [3] | Potency [4]

C=C(CC[C@@H](C)[C@H]1CCC2[C@]1(C)CC[C@]13C[C@@]14CCC(OC(=O)/C=C/c1ccc(O)c(OC)c1)C(C)(C)[C@@H]4CC[C@@]23C)C(C)C (stereo partly specified)
inactive: Potency [2] | Potency [9] | Potency [5]

C[C@]12CC[C@@H]3c4ccc(O)cc4CC[C@H]3[C@@H]1CCC2OC(=O)CCC1CCCC1 (stereo partly specified)
inactive: Potency [3]

OC[C@@H](O)C(O[C@@H]1O[C@@H](CO)[C@H](O)[C@H](O)[C@H]1O)[C@H](O)[C@@H](O)CO (stereo partly specified)
inactive: Potency [2] | Potency [3] | Potency [4] | Potency [5]

COC(=O)C1C2CC3c4[nH]c5cc(OC)ccc5c4CCN3CC2CC(OC)C1OC (stereo unspecified)
inactive: Potency [1] | Potency [2] | Potency [3] | Potency [4]

Clc1ccc(CS[C@@H](Cn2ccnc2)c2ccc(Cl)cc2Cl)cc1
inactive: Potency [10] | Potency [2] | Potency [9] | Potency [3]
active: Potency [4] 3.16 µM | Potency [5] 1.02 µM

N#C/C(=C1/SCC(c2ccccc2Cl)S1)n1ccnc1 (stereo unspecified)
inactive: Potency [1] | Potency [2] | Potency [3] | Potency [4] | Potency [5]

CC(=O)CC(c1ccccc1)C1C(=O)Oc2ccccc2C1=O (stereo unspecified)
inactive: Potency [1] | Potency [2] | Potency [9] | Potency [4] | Potency [5]

CC(CN1CC(=O)NC(=O)C1)N1CC(=O)NC(=O)C1 (stereo unspecified)
inactive: Potency [1] | Potency [3] | Potency [4] | Potency [5]

C[C@@H]1CC2C3CCC4=CC(=O)C=C[C@]4(C)[C@@]3(F)[C@@H](O)C[C@]2(C)[C@@]1(O)C(=O)COC(=O)c1cccc(S(=O)(=O)O)c1 (stereo partly specified)
inactive: Potency [2] | Potency [9] | Potency [4] | Potency [5]
